# Measurements taken from PubChem BioAssay AID651656 (NMMLSC, 2012).
# Unmarked numbers belong to inactive results.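 How the source made its calls: active means viability at the highest tested concentration below 50%; inactive means the rest.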
# Assay: viability loss, K562-ABCB6 cells – cell-based, CellTiter-Glo luminescence, PowderSet01 powders, cytotoxicity control for ABCB6 inhibitor project, dose response (AID 651656)
# Conditions: 18 h; series mostly up to 100 µM; viability: at the top concentration
row,Structure (SMILES),viability
1,CCc1ccc(NC(=O)c2nc(S(=O)(=O)Cc3ccccc3)ncc2Cl)cc1,72.5%
2,CCOc1ccccc1NC(=O)c1nc(S(=O)(=O)Cc2cccc(C)c2)ncc1Cl,65.6%
3,CC(=O)Nc1ccc(NC(=O)c2nc(S(=O)(=O)Cc3ccccc3)ncc2Cl)cc1,83.2%
4,CC(=O)Nc1ccc(NC(=O)c2nc(S(=O)(=O)Cc3cccc(C)c3)ncc2Cl)cc1,63.3%
